{"source": "paper PMC5540273", "about": "(PLoS ONE, 2017);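 also: KINOMEscan kinase panel screen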"}
{"system": "ADCK4", "conditions": "concentration: 1 μM, replicates: in singlicate; n = 1", "units": {"%Inh": "%"}}
{"molecule": "Cc1cccc(-c2cc(-c3c[nH]nc3-c3ccccn3)ccn2)c1", "note": "[GW679395]", "%Inh": 22}
{"molecule": "Cc1ccc(Oc2ccc(Nc3ncnc4cc[nH]c34)cc2C)cn1", "%Inh": 0}
{"molecule": "O=C1NC(=O)C(c2ccccc2)=C1Nc1cccc(O)c1", "note": "[SB-390534]", "%Inh": 0}
{"molecule": "CCS(=O)(=O)c1ccc(OC)c(Nc2ncc(-c3ccc(F)cc3)o2)c1.Cl", "note": "[GW591947]", "%Inh": 15}
{"molecule": "Cl.c1ccc(Cn2cnc3cc(Nc4ncnc5ccccc45)ccc32)cc1", "note": "[GW272142]", "%Inh": 34}
{"molecule": "CN(C)c1cc(-c2ccc3c(N)n[nH]c3c2)nc(N)n1", "note": "[GSK2219329]", "%Inh": 23}
{"molecule": "Cc1nn2c(=O)cc(N3CCOCC3)nc2n1Cc1cccc(Cl)c1Cl", "note": "[GSK2342769]", "%Inh": 4}
{"molecule": "Nc1nc(-c2ccccc2F)c(-c2ccnc3ccccc23)s1", "note": "[GW560459]", "%Inh": 22}
{"molecule": "COc1ccc(-n2cnc3c(N)ncnc32)cc1", "note": "[SKF-97236]", "%Inh": 0}
{"molecule": "COc1cccc(C2=C(Nc3cccc(C(=O)O)c3)C(=O)NC2=O)c1", "note": "[SB-390770]", "%Inh": 8}
{"molecule": "COc1cc2nccc(Nc3cccc(Oc4ccccc4)c3)c2cc1OC.Cl", "note": "[GW284543]", "%Inh": 22}
{"molecule": "CCCC(=O)Nc1n[nH]c2ncc(-c3cccc4ccccc34)cc12", "note": "[SB-642057]", "%Inh": 5}
{"molecule": "CCc1nc(-c2cccc(C)c2)c(-c2ccncc2)s1", "%Inh": 0}
{"molecule": "O=C(Nc1ccc2c(c1)OCO2)NC1CCN(c2ccnc(NCc3ccc(F)cc3)n2)CC1", "note": "[GSK1379859]", "%Inh": 30}
{"molecule": "Cc1ccc(-c2ccc3c(ccc4sc5c(c43)NC[C@@H](C)N=C5N(C)C)n2)cn1", "%Inh": 0}
